{
  "source": "PubChem BioAssay AID504329",
  "about": "(Southern Research Specialized Biocontainment Screening …, 2011)",
  "note": "Screen size: about 340,000 compounds; about 1,000 (0.29%) were called active. The list is a sample of the results. Results with a measured potency or affinity are listed apart. Values without a mark were called inactive. No stated cut-off is given here; in the data, inconclusive means inhibition above about 27% without an active follow-up result; inactive means below that.",
  "data": [
    {"assay": "NS1A inhibition, H1N1 influenza, cell based functional assay (AID 504329)", "details": "percent inhibition, at 12.5 µM, hits give high values", "units": {"inhibition": "%"}, "values": [
      {"molecule": "CC(C)Oc1ccc(S(=O)(=O)N2CCCCC2)cc1NC(=O)CN1C(=O)NC(C)(C2CC2)C1=O", "note": "(stereo not drawn)", "inhibition": -3.52},
      {"molecule": "O=C(C1CCN(S(=O)(=O)c2ccccc2)CC1)N1CCCCCC1", "inhibition": 12.9},
      {"molecule": "CC(C)(C)C(=O)CSc1nc2ncc(Br)cc2[nH]1", "inhibition": 0.51},
      {"molecule": "Cc1ccc(NC(=O)c2cn(-c3cccc(C)n3)cn2)cc1", "inhibition": -6.72},
      {"molecule": "COC(=O)c1ccc(NC(=O)c2cn(-c3cccc(C)n3)cn2)cc1", "inhibition": -7.7},
      {"molecule": "Cc1cccc(-n2cnc(C(=O)N/N=C/c3ccccc3)c2)n1", "inhibition": -4.63},
      {"molecule": "C/C(=N/NC(=O)c1cn(-c2cccc(C)n2)cn1)c1ccc(C)cc1", "inhibition": 3.85},
      {"molecule": "COc1ccc(OC)c(NC(=O)COC(=O)[C@H](Cc2ccccc2)NC(=O)c2ccco2)c1", "inhibition": -3.78},
      {"molecule": "O=C(c1ccc(Cn2c(=S)[nH]c3ccc(N4CCOCC4)cc3c2=O)cc1)N1CCN(c2ccc(F)cc2)CC1", "inhibition": -6.32},
      {"molecule": "COc1cc(CN(C)C)cc(C=O)c1O", "inhibition": 1.87},
      {"molecule": "Nc1nc2cc(Br)ccc2o1", "inhibition": -24.5},
      {"molecule": "COc1cc(C(C)=O)ccc1OCC(=O)Nc1cc(Cl)ccc1-n1cncn1", "inhibition": -5.4},
      {"molecule": "O=C(NCC(=O)N(c1ccc(F)cc1)C(C(=O)NC1CCCC1)c1cccnc1)c1cccs1", "note": "(stereo not drawn)", "inhibition": -7.6},
      {"molecule": "O=C(CN1C(=O)c2cccnc2Oc2ccc(Cl)cc21)N1CCCC1", "inhibition": -12.6},
      {"molecule": "O=C1c2ccccc2CN1CCNS(=O)(=O)c1ccc2ccccc2c1", "inhibition": 0.05},
      {"molecule": "CCN(Cc1nc2cc(Cl)ccc2c(=O)[nH]1)C(=O)c1cc2c(s1)CCCCC2", "inhibition": -9.24},
      {"molecule": "CC1(C(=O)NCc2cc(F)cc(C(F)(F)F)c2)C=CC2(CCCCC2)N1C(=O)c1ccccc1", "note": "(stereo not drawn)", "inhibition": -9.29},
      {"molecule": "CS(=O)(=O)N(CC(=O)NCC1CCCO1)Cc1ccc(Cl)cc1", "note": "(stereo not drawn)", "inhibition": -3.33},
      {"molecule": "O=C(NNc1c2ccccc2nc2ccccc12)c1ccccc1Cl", "inhibition": -1.62},
      {"molecule": "O=C(NNc1c2ccccc2nc2ccccc12)c1ccccc1O", "inhibition": -2.01},
      {"molecule": "Cc1cccc(C)c1NC(=O)CN(C)C(=O)C(c1ccccc1)c1ccccc1", "inhibition": -4.5},
      {"molecule": "COc1ccc(COC(=O)CCS(=O)(=O)c2ccc(C)cc2)cc1F", "inhibition": -5.19},
      {"molecule": "CN(C)CCNc1ccc(CO)c2oc3ccc(O)cc3c(=O)c12", "inhibition": 2.86},
      {"molecule": "CN(C)CCNc1ccc(CO)c2sc3ccc(O)cc3c(=O)c12", "inhibition": 21.9},
      {"molecule": "CCN(CC)CCNc1ccc(CO)c2sc3ccccc3c(=O)c12", "inhibition": -1.15},
      {"molecule": "CCN(CC)CCCNc1ccc2ncn3c4ccc(O)cc4c(=O)c1c23", "inhibition": 18.1},
      {"molecule": "CCOC(=O)N1CCN(C(=O)CN(C)S(=O)(=O)c2ccc3c(c2)c(=O)n(C)c(=O)n3C)CC1", "inhibition": 1.25},
      {"molecule": "CCn1nc(C)c(/C=N\\NC(=O)c2cccc(OC)c2)c1C", "inhibition": -6.26},
      {"molecule": "O=C(Nc1cccnc1)C1CCN(S(=O)(=O)c2cccc3nonc23)CC1", "inhibition": 7.53},
      {"molecule": "CCOc1cc(/C=C2\\SC(=S)N(Nc3ccccc3)C2=O)ccc1O", "inhibition": -19.7},
      {"molecule": "COc1cc(/C=C2\\SC(=S)N(Nc3ccccc3)C2=O)ccc1O", "inhibition": 16.4},
      {"molecule": "N#CC1=C2SCCN2C(=O)C(C#N)C12CCCCC2", "note": "(stereo not drawn)", "inhibition": -0.17},
      {"molecule": "Cc1cc(C)c2oc(=O)cc(CN3CCN(Cc4ccccc4)CC3)c2c1", "inhibition": 0.54},
      {"molecule": "COc1cccc(-n2c(SCC(=O)NCc3cccs3)nc3ccccc3c2=O)c1", "inhibition": 0.54},
      {"molecule": "O=C(c1ccc(F)cc1)N1CCC(C(=O)N2CCN(S(=O)(=O)c3cccc(Cl)c3)CC2)CC1", "inhibition": -5.53},
      {"molecule": "CCOCCc1nnc(NC(=O)CN2C(=O)c3ccccc3C2=O)s1", "inhibition": -7.03},
      {"molecule": "CN(C)c1ncc(C2=C(Cl)C(=O)C(N3CCCC3)=C(Cl)C2=O)s1", "inhibition": 8.59},
      {"molecule": "CN1CCN(C2=C(Cl)C(=O)C(c3cnc(N4CCCCC4)s3)=C(Cl)C2=O)CC1", "inhibition": 18.9},
      {"molecule": "COc1ccc(C(=O)C2CN(C)CC2c2ccc(Cl)cc2)cc1", "note": "(stereo not drawn)", "inhibition": -2.24},
      {"molecule": "CN1CC(C(=O)c2ccc(Cl)cc2)C(c2ccccc2)C1", "note": "(stereo not drawn)", "inhibition": -3.51},
      {"molecule": "O=[N+]([O-])c1ccc2nc(N3CCCC3)sc2c1", "inhibition": -13.2},
      {"molecule": "COc1cc(Cl)c(C)cc1N1C(=O)CN(Cc2ccccc2)C1=S", "inhibition": -3.41},
      {"molecule": "CN1CCN(c2ccc(NC(=O)COc3ccccc3[N+](=O)[O-])cc2)CC1", "inhibition": 0.13},
      {"molecule": "O=C(COc1cc(F)ccc1[N+](=O)[O-])Nc1ccc(N2CCOCC2)cc1", "inhibition": 6.79},
      {"molecule": "NS(=O)(=O)c1ccc(NC(=O)COC(=O)C2CCCCC2)cc1", "inhibition": -11.2},
      {"molecule": "COc1ccc(NC(=O)CNCCC2=CCCCC2)cc1", "inhibition": -5.53},
      {"molecule": "Cc1ccc(S(=O)(=O)N2CC(O)C[C@H]2C(=O)OCC(=O)Nc2ccc(N3CCOCC3)cc2)cc1C", "note": "(stereo partly drawn)", "inhibition": -8.01},
      {"molecule": "O=C(CNCCC1=CCCCC1)Nc1ccccc1N1CCCCCC1", "inhibition": -4.99},
      {"molecule": "Cc1ccc(S(=O)(=O)N2CC(O)C[C@H]2C(=O)OCC(=O)N2CCN(c3ccc(F)cc3)CC2)cc1C", "note": "(stereo partly drawn)", "inhibition": -4.2},
      {"molecule": "CC(=O)Nc1ccc(NC(=O)COC(=O)C2CCCCC2)cc1", "inhibition": -9.9},
      {"molecule": "COCc1cc(=O)[nH]c(SCC(=O)N2CCOCC2)n1", "inhibition": -7.79},
      {"molecule": "CC(=O)NC(CC(=O)OCC(=O)N1CCN(S(=O)(=O)c2ccc(Cl)cc2)CC1)c1ccccc1", "note": "(stereo not drawn)", "inhibition": -16.1},
      {"molecule": "COCCN(C(=O)CSc1nnc(-c2ccncc2)n1C)c1c(N)n(CC(C)C)c(=O)[nH]c1=O", "inhibition": -15.9},
      {"molecule": "CCSc1oc(-c2ccco2)nc1S(=O)(=O)c1ccc(F)cc1", "inhibition": 5.79},
      {"molecule": "c1ccc(COc2ccccc2CNC2CCCC2)cc1", "inhibition": 0.14},
      {"molecule": "O=C(/C=C/c1ccc(Cl)cc1)NCCCN1CCOCC1", "inhibition": -7.22},
      {"molecule": "CCC(Sc1nc2cc(OC)c(OC)cc2c(=O)n1CCc1ccc(OC)c(OC)c1)C(=O)NCCOC", "note": "(stereo not drawn)", "inhibition": 7.7},
      {"molecule": "COc1ccc(Cn2c(CCC(=O)NCc3ccco3)nc3cccnc32)cc1", "inhibition": 0.67}
    ]}
  ]
}
